Source: paper PMC12864922, “TDP-43 directly inhibits mRNA accumulation in neurites through modulation of mRNA stability”
Whole data set: some 9,900 sequences, median “r (bound/input frequency ratio)” near 0.7, cut for the highest 2% near 6.5. Shown is part of a subset that was picked to be rich in the highest values.

B1: ENSMUSG00000042529.105|Kcnj12 (ssRNA)
RNA: GGGAGUUCUACAGUCCGACGAUCGCUUCGAUAUCCGCAUGCUAAGGUCUGUUUUCUCCCUCACGUGGGCCAGGGCCUUAAGCGAGUUGUCAUGCUUAAGGAUGAAUCAGGCUGCUUGUGACCAUGUUAACGAUUCUAAUAAAGUGUCUGGAUGUCUCUUGGGGGUGGGGCCCACUAGGGUGAAUCUGGCUUGCUCUUCUGUUUGAUGUUGUUGUACCUCAGCUGCCUCAGGGCUGGGUUUAGACACCCCUUCCCCCACCCCCACUCCGUACUCCCUGUUGUGCUUCCCUUCCUAUUUAGUCCCCUCUUGCGGUCGCACUAGUGUGGAAUUCUCGGGUGUCAAGG
B2: ENSMUSG00000090935.77|Synj2bp (ssRNA)
RNA: GGGAGUUCUACAGUCCGACGAUCGCUUCGAUAUCCGCAUGCUACUUUGUCAGCAUAGGCAGGAGUCCUUUAGGAUUUCUGCCUAUCAGUAAAAGAAGUAUGUAACCCAAGUUCUACCUUCAGUGGAUUAAAGUUUCAUUAAGUGAAAAUGGAAAGAAAGUAGAAUUACUUGGUAAGAGGCCAAAUGAGGAUACAGAGGCUGAAGAAGAUUGAAAGGAGCUAGUGUAAACAAACAAACAAACAAACAAACAAAAAACCAAACCCCAAAACAAAAACAAAAACAAAACAAAAUUGGAGAAAGCAGCUCUUGCGGUCGCACUAGUGUGGAAUUCUCGGGUGUCAAGG
B3: ENSMUSG00000090935.604|Synj2bp|54:59 (ssRNA)
RNA: GGGAGUUCUACAGUCCGACGAUCGCUUCGAUAUCCGCAUGCUACUAAUAGACACUGUUUGCUUCAGUUGUUUUUGUUUCCUUUUCCUACAGUUUUCACACACGGUGAUUUCAUUUAAUUAAUUGGACAGUCUAGCCACAGGCAACAAAUAGAAAUAGUAUUUGUAAUUAUAGUCUAUGCCAGGGACUGUCUUAAACUGAUUAGUAACACUAUGACUUACCCUGAGAUCUAAGUAUUGCUAUAAAGAGACUGAAGAGGAGAGAAUAAAGUAUUUUCCUAGGACUACAUAGUUGGUAAAAGAGAACUCUUGCGGUCGCACUAGUGUGGAAUUCUCGGGUGUCAAGG
B4: ENSMUSG00000035279.10|Ssc5d|99:105 (ssRNA)
RNA: GGGAGUUCUACAGUCCGACGAUCGCUUCGAUAUCCGCAUGCUAAUGCCUUCAAACCACCCAGAAGCCAGACCUUACACUCAGCUUCAGACCACCUCACUCAAGGGCCAACCCCUAAUCACAACCCAGAUCCUUUUGGGCCAACACACACCCCAUUACCACCAGUAAGGGUCAUGGCUUGUGAGCCACCUGCCUUGGUGGAGCUGGUAGGUGCUGUGAGGGAGGUGGGUGACCAGCUGCAGAGACUGACCUGGGUCCUGGAGCAGGACCGGCAGGAGCGCCAAGUCCUGGCACUGGGCCUAGCCCUCUUGCGGUCGCACUAGUGUGGAAUUCUCGGGUGUCAAGG
B5: ENSMUSG00000031028.241|Tub (ssRNA)
RNA: GGGAGUUCUACAGUCCGACGAUCGCUUCGAUAUCCGCAUGCUAGGUUCUGGGGCUGGGCUUGGACACGCCCUCCAUUGGGAUGGCACCACUCAUCUGGUGGGCUUGGGAACUCCAAGCUCUUGCCUGUGUGCCAUCUGUGAGAAGCUUCUUGGAGCUGAGACACCAGAGGGAAGCAAAGAGCAUUUAGACAUUGCUUUUUGCUUUGAAAUAGAUAUGUUUGGAAACGCUAAGUAGAAGUUUAAAAAGUAGAGUCAUGUAGAGUCAUGCUUUGAAUAUGUGGGUCAUGCUUUAGAUAUGAAGAGCUCUUGCGGUCGCACUAGUGUGGAAUUCUCGGGUGUCAAGG
B6: ENSMUSG00000061578.211|Ksr2 (ssRNA)
RNA: GGGAGUUCUACAGUCCGACGAUCGCUUCGAUAUCCGCAUGCUAUGACACAAGAGGCAAAGCUGUCCCUAAGCAGAGAAUUAGCAGGGUUAGCCAGACAGCAAAAUCCAUGUAAACAUACAAAACCACCCCCCCUUUUUGAGUGGCCCUAUUGGAUGUACACACUAGGACCAAGCACGGGUCCAAAGCAGGAAGACUGAUUGACAGUAGUCACACUUCUAGAGAGAUGUACCCCAUGACACUUUCAAGUCUUUUCAGAACCUUCUCACCCCUUUGCAAAGCUCUUGCCGUCUGCACCCGGGACCCUCUUGCGGUCGCACUAGUGUGGAAUUCUCGGGUGUCAAGG
B7: ENSMUSG00000090935.117|Synj2bp (ssRNA)
RNA: GGGAGUUCUACAGUCCGACGAUCGCUUCGAUAUCCGCAUGCUAUUUGCCCUCACCAUGGUAGCAGUUUGGGCCUUCGUGAGAUACCGAAAGCAGCUUUGAAAUGCUUGCUGUCUUCCAGUGUGUCCAAUGAACUCUCUCUCUCACUCACCAUCUCUGACAUCCUCCCAUAUUCUUUCUCCUCCACAUAGCCAAUACAAGAUUUAAAGUGACUGCUUAUCACCCAAAACCCUGCUAUUCAAAAUCUCCUAUUCUAAUGGAAGAGUACAGGGGUUAUUUGAAGAAAAGCUGUGGUGGUGUGUGUGCUCUUGCGGUCGCACUAGUGUGGAAUUCUCGGGUGUCAAGG
B8: ENSMUSG00000061578.735|Ksr2 (ssRNA)
RNA: GGGAGUUCUACAGUCCGACGAUCGCUUCGAUAUCCGCAUGCUAUGUAUCAAGACCUUGGAGUUGUCUAAGGCUGUGGGUUUUAAAUACCUGCUGCAGGCCUCCCAUCUCUGGCUCUUUGUUUCCACUCUGGCCCAAGUUUGAGUCUCCAUAUGGGCCCUUCCUGUCCUCAUGCCCUGCCUGUCUUCAUUCCACCCAUCCACCCUCCUAAGGAUUGGUCUUGUUCCGAGAGUGAUCCUGGUAACGCCAAGCCUCCCUCUGCCCCUGUGUUGGCUUCUGUGACGGACUACCACACACCAAGAGGUCUCUUGCGGUCGCACUAGUGUGGAAUUCUCGGGUGUCAAGG
B9: ENSMUSG00000029028.148|Lrrc47 (ssRNA)
RNA: GGGAGUUCUACAGUCCGACGAUCGCUUCGAUAUCCGCAUGCUAUUGAGAACAUCAUGUUGUGAGUGUAAUCUUCUUAGAGCUUGUUUCCAGGCACCGUGCUGCCGCCAUGCUCCCAGGGCAGCAUCUGCCUUCCACGGCUGUGCUUGGAACUGUAGUGCUGGUCGUUGUUGGCACAUCUGCGCCUUGGCCAAGGAAGUUAUCUAUGUCCGUGUAGUCCUUUGUAGUCAGACAGAUGCUUCGUGGACUGUGCCUCACACAUGGCCCUGCAGGCUCCAUGUCAGCGUGUCCCACUAUUCAUGUCCCUCUUGCGGUCGCACUAGUGUGGAAUUCUCGGGUGUCAAGG
B10: ENSMUSG00000004113.103|Cacna1b (ssRNA)
RNA: GGGAGUUCUACAGUCCGACGAUCGCUUCGAUAUCCGCAUGCUAAUCCUAAGCAGGAGGUAGCUGAGUUGAGAUGGACCCAGCAAAUCCAAAUCCUAUGUCAUGGCCUCCAGCAUCCAGGGUGGGUCCUUGGGACUUUUCUUAGGAGGGACUUUCUGAGCCUCGUGGAGAGUGUGGUUUGUCCAAAUGUGUGGCAUGGGAGAUAGGGUACCCCUGAAAGCAAGGAAAGGAGCCCAGCUGUGGCCUGGUAGCACCUGCCGGCACCAGUGAUCUCACGUCUCUUGUGGUCUUGGAGUCAAAUAGCACUCUUGCGGUCGCACUAGUGUGGAAUUCUCGGGUGUCAAGG
B11: ENSMUSG00000061578.1429|Ksr2|169:173 (ssRNA)
RNA: GGGAGUUCUACAGUCCGACGAUCGCUUCGAUAUCCGCAUGCUAAGAUCUGUCUUGCUCUCUGUCUCUCUCACUCAUUGCCAACAUGUUGCUGGGAAAGAAUAUUUGAUUUAGAUGCCAAUCAGGAAGGCAAGUAGGAUGGAUGGAUGAGUGAGUGGAUAGGUAGGUAUAUAAAUGGAUGGAUGGGUGAUGGAUGGGUAAAUGAAUGGAUAGCAUACUGAAUGAAUGGAUGAUGGAUGAAUGGAUGGGUAGGUGGGUAGAUAGGUAUAUGAAUGAAUGGAUGAAUGGAUGGGUGAAUGGAUGGACUCUUGCGGUCGCACUAGUGUGGAAUUCUCGGGUGUCAAGG
B12: ENSMUSG00000035279.28|Ssc5d (ssRNA)
RNA: GGGAGUUCUACAGUCCGACGAUCGCUUCGAUAUCCGCAUGCUACAUUACCACCAGUAAGGGUCAUGGCUUGUGAGCCACCUGCCUUGGUGGAGCUGGUAGGUGCUGUGAGGGAGGUGGGUGACCAGCUGCAGAGACUGACCUGGGUCCUGGAGCAGGACCGGCAGGAGCGCCAAGUCCUGGCACUGGGCCUAGCCCAGUUGGUAGAGGCUGCUCAGGGGUUGGGGCAGCUGAGUGAGACUGUAAAGAGGCUAGCAGAGGUGGCCUGGCCCCCCAGCACUCCUGUGCCCAUGACCACCACCACACUCUUGCGGUCGCACUAGUGUGGAAUUCUCGGGUGUCAAGG
B13: ENSMUSG00000031028.488|Tub|93:99;130:136 (ssRNA)
RNA: GGGAGUUCUACAGUCCGACGAUCGCUUCGAUAUCCGCAUGCUAAGGAGGAGCUGAGAUGUGCACCCUUUUAAAUGAACAUGGGGUGGUGAUGGUGCCUUAACAAUCUUGACACUAAGGUGAAGCAAGCAAGUAAGCACACACCCUCUGGGAAGACAGGAGUCGGAAGCCAAGCACACACGCAACAGUCUGGAAGAGAGCUUUUGGUAAUCAUACCGUCUUCAGUGACAAGGCAACAAUGCUGUAAAGUGGGUUUGUUUGGUUUUGUUUUUUCUUUCUCUUUUAUGGAAAUGGCAGGUCUAUUUCUCUUGCGGUCGCACUAGUGUGGAAUUCUCGGGUGUCAAGG

Target: TDP-43 (Homo sapiens, UniProt Q13148 1-414)
Sequence (Q13148 whole entry): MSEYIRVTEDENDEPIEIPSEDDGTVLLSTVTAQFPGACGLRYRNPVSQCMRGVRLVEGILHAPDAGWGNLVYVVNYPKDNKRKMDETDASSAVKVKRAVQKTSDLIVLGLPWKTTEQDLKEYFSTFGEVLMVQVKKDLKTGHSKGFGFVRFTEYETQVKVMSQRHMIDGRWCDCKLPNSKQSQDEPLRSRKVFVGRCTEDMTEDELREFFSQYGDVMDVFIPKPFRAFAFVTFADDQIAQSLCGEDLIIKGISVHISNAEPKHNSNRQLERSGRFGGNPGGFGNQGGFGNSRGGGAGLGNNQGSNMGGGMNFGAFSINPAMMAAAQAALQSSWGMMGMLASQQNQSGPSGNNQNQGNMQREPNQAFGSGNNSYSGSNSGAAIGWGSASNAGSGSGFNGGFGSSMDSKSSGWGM
Test: RNA Bind-n-Seq with designed 260-mer pool; 25 mM Tris-HCl, 150 mM KCl, 3 mM MgCl2, BSA (printed 500 mg/mL), 20 units/mL SUPERase IN; pH not stated; 500 nM RNA pool, 1 h, 4 C; TDP-43 5, 50, 500 nM; high values mean tight binding
Settings: protein: recombinant; tags: SBP (GST cleaved off with PreScission; pGEX-GST-SBP)
In short: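 The incubation lasted 1 h at 4 °C and used 500 nM of an in vitro-transcribed 260-nt 3′ UTR oligo pool with recombinant SBP-tagged TDP-43 at 5, 50 or 500 nM immobilized on streptavidin beads. It took place in 25 mM Tris-HCl, 150 mM KCl, 3 mM MgCl2, BSA and SUPERase IN. Bound RNA was washed, eluted with biotin, converted to cDNA, PCR-amplified and sequenced to give R, each oligo's normalized abundance in the bound sample divided by that in input. Two independent protein batches provided the duplicates.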

Question: B1 was tested. Which binding signal did it give?
Answer: Its binding signal is 3.16 R (bound/input frequency ratio).

Question: Which binding signal does the source give for B2 here?
Answer: Its binding signal is 0.858 R (bound/input frequency ratio).

Question: Which binding signal does the source give for B3 here?
Answer: The binding signal was 0.0675 R (bound/input frequency ratio).

Question: How did the binding signal turn out when B4 was run?
Answer: The binding signal was 1.24 R (bound/input frequency ratio).

Question: B5 was tested. Which binding signal did it give?
Answer: Its binding signal is 0.949 R (bound/input frequency ratio).

Question: How did the binding signal turn out when B6 was run?
Answer: The binding signal was 0.667 R (bound/input frequency ratio).

Question: For B7, which binding signal is on record?
Answer: Its binding signal is 1.43 R (bound/input frequency ratio).

Question: Which binding signal does the source give for B8 here?
Answer: The binding signal was 1.36 R (bound/input frequency ratio).

Question: With B9 as the binder, how does the binding signal read?
Answer: Its binding signal is 1.13 R (bound/input frequency ratio).

Question: How did the binding signal turn out when B10 was run?
Answer: The binding signal was 1.15 R (bound/input frequency ratio).

Question: How did the binding signal turn out when B11 was run?
Answer: Its binding signal is 5.89 R (bound/input frequency ratio).

Question: B12 was tested. Which binding signal did it give?
Answer: The binding signal was 0.915 R (bound/input frequency ratio).

Question: B13 was tested. Which binding signal did it give?
Answer: The binding signal was 0.906 R (bound/input frequency ratio).
